M1 antagonist: antagonists of rat M1 muscarinic receptor; CHO-M1 cells, Fluo-4 calcium, ACh EC80 antagonist mode; hits give low values; Muscarinic acetylcholine receptor M1 (Rattus norvegicus), P08482; B-score at 10 µM; actives 3.4% (n = 64,000);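 active means calcium fluorescence response, raw or row-and-column corrected B-score, differing from the plate sample mean either way at a set confidence level, mostly lower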
FXIIa mix inh: human factor XIIa inhibitors, primary screen, biochemical, pooled compound mixtures, fluorogenic substrate. Coagulation factor XII (Homo sapiens), P00748. purified FXIIa. inhibition, % at 5 µM. actives 0.2% (n = 62,000);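 further: 0% = enzyme without compound and 100% = no enzyme blank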
JNK3 blocker: JNK3 kinase activity inhibitors, primary screen, biochemical, human, purified enzyme; Mitogen-activated protein kinase 10 (Homo sapiens), P53779; HTS; inhibition, % at 8 µM; actives 0.61% (n = 60,000); in the data active means inhibition above about 17%;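 further: 0% = DMSO and 100% = reference inhibitor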
HER2 expr 66K: inhibitors of Her2 protein expression, primary screen, SKBR-3 cells, AlphaScreen, 66K library; Receptor tyrosine-protein kinase erbB-2 (Homo sapiens), P04626; SKBR-3 HER2 protein level, 18-24 h; hits give low values; HER2 level % of control, % at 10 µM; actives 0.69% (n = 65,000); AID 645, 2007;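 active means HER2 level under 5% of the carrier-only control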;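 further: 100% = DMSO carrier and 0% = 500 nM PU-H71 HSP90 inhibitor; lower value means stronger loss of Her2 protein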
FXIa inh mix: FXIa protease inhibitors in compound pools, primary screen, biochemical, 10-compound mixtures; purified FXIa, fluorogenic substrate, pooled mixtures; inhibition, % at 5 µM; actives 0.19% (n = 62,000); Coagulation factor XI (Homo sapiens), P03951;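 further: each value is inhibition by a whole ten-compound pool holding the compound; 0% = enzyme with no mixture and 100% = wells lacking enzyme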
M1 agonist: M1 muscarinic receptor agonists, primary screen, CHO-M1 cells, Fluo-4 calcium, agonist mode; AID 626, 2007; Fluo-4 calcium fluorescence; hits give high values; B-score at 10 µM; Muscarinic acetylcholine receptor M1; actives 3% (n = 64,000);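 active means fluorescence rise, raw or as B-score row- and column-corrected plate score, outside the 99.7% band of its plate's samples, either direction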
* hit, by the source's call; . = not tested or not shown. A selection: hits, their analogues and other compounds. The true share with any hit is near 6.9%. Unless noted, no stated cut-off is given here; in the data, active means inhibition above about 20% (passing the limit was not always enough); inactive means the rest.

SMILES	M1 antagonist	FXIIa mix inh	JNK3 blocker	HER2 expr 66K	FXIa inh mix	M1 agonist
COc1ccc(NC(=O)C(C)Oc2ccc(/C(C)=N\O)cc2)cc1 (stereo not given)	-0.542	6.8	0.4	83.5	4.3	1.05
COc1ccc(-c2csc(Cc3nnc4n3CCCCC4)n2)cc1	2.3*	0.3	0.8	81.8	-0.7	0.839
O=C1c2ccccc2C(=O)N1c1nc(-c2cccs2)cs1	0.563	20.3*	-3.4	53.7	1.8	0.554
CCCCc1c(O)n2c(nc3ccccc32)[nH]c1=O	0.378	-2.0	2.8	94.0	12.7	-0.769
CCOc1ccc(CCNC(=O)c2cc3sccc3n2C)cc1OCC	0.0113	9.0	6.6	114.0	7.1	0.585
Cc1ccc(Cn2nnnc2CN2CCC(O)(c3ccccc3F)CC2)cc1	-0.143	0.0	.	67.1	8.7	-0.559
Cc1cccc(C(=O)NC2CCN(CC(=O)N3CCOCC3)CC2)c1	0.254	3.3	2.4	95.8	-3.5	-0.618
Cc1oc2c(c1C(=O)NCc1cc(C(=O)O)co1)CCCC2	0.119	3.6	2.7	87.1	3.3	-0.185
CCOC(=O)N1CCC(NC(=O)c2ccc3c(c2)ncn3C2CCCC2)CC1	0.435	-1.0	0.2	116.9	-2.8	-0.0583
Cn1c(=O)c2c(nc(SCC(=O)Nc3ccc(N4CCOCC4)c(Cl)c3)n2C)n(C)c1=O	-0.536	-1.0	0.0	95.4	9.6	-0.118
Cc1ccc(S(=O)(=O)c2c(C)nn(C(C)(C)C)c2OC(=O)c2ccc(Br)o2)cc1	0.392	-6.8	6.6	4.1*	1.3	0.493
Cc1ccc(-n2nc(C)c3c2OC(N)=C(C#N)C3c2ccc(F)cc2)cc1 (stereo not given)	1.18	-20.7	-4.6	-28.1*	1.8	0.0129
Cc1nc(N2CCN(S(=O)(=O)c3cccc4nonc34)CC2)c2c3c(sc2n1)CCCC3	0.0556	4.1	-15.5	116.6	-3.8	0.948
CC1(c2ccccc2)NC(=O)N(CC(=O)NC(=O)NC2CCCC2)C1=O (stereo not given)	0.739	2.5	4.2	78.8	5.4	-0.0833
O=C1c2cccc3cccc(c23)C(=O)N1c1nncs1	-0.0202	-15.8	5.8	-28.5*	12.0	-0.563
O=C(c1cccnc1)N1CCCc2ccccc21	0.0284	8.5	4.8	121.1	-2.0	-2.97*
CCCCn1c(SCC(=O)c2ccc(OC)cc2OC)nc2cc(S(N)(=O)=O)ccc21	-0.208	2.1	-1.7	97.2	6.4	-0.0207
COc1cc(NC(=O)c2ccc(COc3ccccc3Br)o2)cc(OC)c1OC	-0.236	-5.3	20.1*	79.1	8.5	-0.00612
CCOC(=O)NC(=O)CN1C(=O)NC(C)(c2ccccc2)C1=O (stereo not given)	2.12*	8.8	2.0	71.5	0.0	-0.0727
CC(C)(C)n1nnnc1C(c1cccnc1)N1CCN(C2CCCCC2)CC1 (stereo not given)	1.15	6.7	-1.1	100.3	-2.7	-0.0405
CCOC(=O)c1cnc(-n2nc(C)cc2C)nc1NC(C)c1ccccc1 (stereo not given)	-1.17	3.0	3.0	44.2	-1.8	-0.853
CCOC(=O)N1CCc2c(sc(NC(C)=O)c2C(N)=O)C1	-0.519	3.5	1.4	68.5	-2.9	-0.673
CCOCCn1c(CN2CCCCC2C)nc2c1c(=O)n(C)c(=O)n2C (stereo not given)	-3.17*	9.1	3.1	101.6	2.3	-2.45
CCCc1cc(=O)n2c(nc3ccccc32)[nH]1	-0.91	2.8	27.6*	69.1	-2.4	0.0767
O=C(c1ccco1)N1CCC(c2ccccc2)C1 (stereo not given)	0.142	-6.2	4.0	75.4	4.9	-0.00628
SMILES	M1 antagonist	FXIIa mix inh	JNK3 blocker	HER2 expr 66K	FXIa inh mix	M1 agonist
Cc1ccc2nc3c(cc(C#N)c(=N)n3CC3CCCO3)c(=O)n2c1 (stereo not given)	-1.38	-12.4	4.9	102.2	8.9	9.01*
COc1ccc(-c2cc(N)n(S(=O)(=O)c3c(F)c(F)c(F)c(F)c3F)n2)cc1OC	-2.84	4.9	-6.9	-12.7*	7.4	-1.28
O=C(COC(=O)c1ccccc1)NCc1ccco1	-0.137	34.6*	-6.9	90.4	5.5	0.167
Cc1cc(-c2cccs2)n[nH]1	-0.063	1.9	6.3	110.8	5.0	2.33
O=C(CCCCCn1c(=S)[nH]c2cc3c(cc2c1=O)OCO3)N1CCN(Cc2ccccc2)CC1	-0.471	3.6	.	56.0	11.2	-0.049
COc1ccc(-c2nnc3ccc(SCC(=O)N4CCN(c5ccccc5)CC4)nn23)cc1	-0.399	15.9	-0.5	76.7	10.1	4.44*
COC(=O)/C(=C1/Oc2cc(C)oc(=O)c2S1)C(F)(F)F	0.594	3.7	-5.6	-14.7*	-0.1	-1.09
O=C(CC1(O)C(=O)N(C/C=C/c2ccccc2)c2ccccc21)c1ccccn1 (stereo not given)	1.94*	-14.9	7.0	72.1	4.1	0.517
CCOc1cccc(-c2nn3c(-c4ccco4)nnc3s2)c1	0.353	.	8.3	74.4	.	0.677
CC1(C)CC(=O)C2(CC3=C(CC(C)(C)CC3=O)O2)C(=O)C1	1.3	8.5	-1.5	-33.0*	8.2	-0.562
O=C(NCC1CCCO1)C1CCC(N2C(=O)c3ccccc3C2=O)CC1 (stereo not given)	-1.25	1.0	-1.8	103.0	2.4	-0.503
CS(=O)(=O)N(CC(=O)N1CCc2ccccc2C1)c1ccc2c(c1)OCO2	-0.02	2.3	-0.7	64.8	5.6	0.366
Nc1nc(-c2cccs2)c(NC(=O)c2ccccc2)s1	-0.442	-31.0	-8.2	-11.0*	7.2	-0.0486
COc1ccc(N(CC(=O)N2CCc3ccccc3C2)S(=O)(=O)c2c(C)nn(C)c2C)cc1	0.757	1.8	-3.1	84.6	4.9	0.109
CCN(CCNC(=O)c1cccc(N2CCCC2=O)c1)c1ccccc1	0.608	1.9	1.2	74.7	7.1	0.581
CCN1C(=O)CC(N2CCC(Nc3ccc(OC)cc3)CC2)C1=O (stereo not given)	0.391	2.2	-3.8	94.3	21.2*	-0.357
C/C(=C(\C#N)C(=O)NC1CCCCC1)N(C)C	0.094	-1.3	-0.2	111.6	3.9	-0.147
CS(=O)(=O)c1nc(-c2cccs2)cc(C(F)(F)F)n1	-0.0702	-15.4	.	-24.0*	2.1	0.521
Cc1nc(Nc2nc(-c3ccccc3)cc(=O)[nH]2)nc2ccccc12	-0.461	0.8	-4.3	70.9	8.3	-0.104
COc1ccccc1NC(=O)CCn1c(=O)sc2ccccc21	0.0258	.	.	81.9	.	-0.604
CCOC(=O)c1ccc(CNC(=O)c2cc3cccc(OC)c3oc2=O)o1	-0.817	-2.8	-4.3	86.2	8.3	-0.279
O=C(NCc1nc2ncc(Br)cc2[nH]1)c1ccccc1	-0.0123	2.8	39.9*	263.0	1.7	0.377
CCN1CCN(CC(O)COCc2ccccc2)CC1 (stereo not given)	0.567	4.6	-4.9	97.9	-1.8	0.271

Screening results: PubChem, several laboratories
